The results in this text go back to the supplement of paper PMC11001985.

Sequence of UniProt Q01082 (Q01082 whole entry): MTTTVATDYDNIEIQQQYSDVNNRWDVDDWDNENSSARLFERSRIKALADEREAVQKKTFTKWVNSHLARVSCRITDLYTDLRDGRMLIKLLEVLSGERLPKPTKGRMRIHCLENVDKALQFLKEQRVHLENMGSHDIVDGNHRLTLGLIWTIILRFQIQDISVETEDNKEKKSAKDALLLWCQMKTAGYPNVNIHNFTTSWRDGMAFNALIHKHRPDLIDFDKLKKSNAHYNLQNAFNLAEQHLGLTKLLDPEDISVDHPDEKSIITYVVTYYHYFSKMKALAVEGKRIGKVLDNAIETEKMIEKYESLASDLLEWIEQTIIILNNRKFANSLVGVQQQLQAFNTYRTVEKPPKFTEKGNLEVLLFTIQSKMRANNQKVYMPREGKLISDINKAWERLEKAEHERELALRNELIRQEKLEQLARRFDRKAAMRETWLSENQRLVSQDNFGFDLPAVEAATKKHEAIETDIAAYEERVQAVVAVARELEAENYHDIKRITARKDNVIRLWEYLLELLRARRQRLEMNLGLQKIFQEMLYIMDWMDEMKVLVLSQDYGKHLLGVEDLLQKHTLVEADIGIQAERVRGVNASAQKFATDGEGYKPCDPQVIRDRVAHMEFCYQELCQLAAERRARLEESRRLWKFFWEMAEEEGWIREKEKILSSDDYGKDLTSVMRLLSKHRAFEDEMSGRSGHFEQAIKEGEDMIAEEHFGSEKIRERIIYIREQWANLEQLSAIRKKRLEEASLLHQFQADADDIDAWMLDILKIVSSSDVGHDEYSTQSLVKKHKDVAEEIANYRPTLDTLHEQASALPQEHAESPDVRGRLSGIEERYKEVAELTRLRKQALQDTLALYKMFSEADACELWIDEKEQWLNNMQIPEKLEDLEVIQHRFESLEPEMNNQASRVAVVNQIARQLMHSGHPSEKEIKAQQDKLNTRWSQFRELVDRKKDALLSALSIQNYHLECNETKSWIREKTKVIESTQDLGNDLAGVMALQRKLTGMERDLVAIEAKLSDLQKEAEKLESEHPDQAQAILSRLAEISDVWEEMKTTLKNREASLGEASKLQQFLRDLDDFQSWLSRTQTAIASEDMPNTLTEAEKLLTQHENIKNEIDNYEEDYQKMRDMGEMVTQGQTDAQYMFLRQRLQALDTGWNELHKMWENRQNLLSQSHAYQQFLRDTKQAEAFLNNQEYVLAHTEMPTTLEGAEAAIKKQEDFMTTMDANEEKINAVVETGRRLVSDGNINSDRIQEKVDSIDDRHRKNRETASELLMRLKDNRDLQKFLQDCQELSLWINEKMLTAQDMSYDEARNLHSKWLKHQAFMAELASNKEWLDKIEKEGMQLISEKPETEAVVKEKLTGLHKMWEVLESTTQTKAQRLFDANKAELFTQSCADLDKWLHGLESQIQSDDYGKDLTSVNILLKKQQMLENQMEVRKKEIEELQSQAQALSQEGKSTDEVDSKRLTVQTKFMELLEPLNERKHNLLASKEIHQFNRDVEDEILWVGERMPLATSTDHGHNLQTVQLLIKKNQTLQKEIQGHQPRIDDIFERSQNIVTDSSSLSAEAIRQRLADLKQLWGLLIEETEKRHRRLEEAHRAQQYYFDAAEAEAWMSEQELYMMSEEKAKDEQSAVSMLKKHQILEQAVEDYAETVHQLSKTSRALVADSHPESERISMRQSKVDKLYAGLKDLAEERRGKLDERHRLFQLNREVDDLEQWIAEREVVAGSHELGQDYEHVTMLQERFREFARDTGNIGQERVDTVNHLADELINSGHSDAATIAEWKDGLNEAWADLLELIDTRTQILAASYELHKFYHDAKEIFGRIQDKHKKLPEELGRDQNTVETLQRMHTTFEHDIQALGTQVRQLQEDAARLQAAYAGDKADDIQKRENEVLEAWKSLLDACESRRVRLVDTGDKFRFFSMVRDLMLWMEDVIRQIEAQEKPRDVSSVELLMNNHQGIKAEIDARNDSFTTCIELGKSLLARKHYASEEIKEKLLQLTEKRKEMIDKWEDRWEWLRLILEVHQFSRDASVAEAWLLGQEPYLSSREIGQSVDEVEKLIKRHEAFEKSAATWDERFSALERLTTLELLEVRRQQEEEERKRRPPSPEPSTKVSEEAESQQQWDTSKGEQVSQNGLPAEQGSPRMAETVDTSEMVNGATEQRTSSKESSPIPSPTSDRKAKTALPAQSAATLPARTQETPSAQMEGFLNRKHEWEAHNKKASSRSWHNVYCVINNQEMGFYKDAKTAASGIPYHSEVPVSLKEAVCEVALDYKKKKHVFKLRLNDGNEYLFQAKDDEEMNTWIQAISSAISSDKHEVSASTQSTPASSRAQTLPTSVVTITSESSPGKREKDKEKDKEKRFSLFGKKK
Sequence of UniProt P21333 (P21333 whole entry): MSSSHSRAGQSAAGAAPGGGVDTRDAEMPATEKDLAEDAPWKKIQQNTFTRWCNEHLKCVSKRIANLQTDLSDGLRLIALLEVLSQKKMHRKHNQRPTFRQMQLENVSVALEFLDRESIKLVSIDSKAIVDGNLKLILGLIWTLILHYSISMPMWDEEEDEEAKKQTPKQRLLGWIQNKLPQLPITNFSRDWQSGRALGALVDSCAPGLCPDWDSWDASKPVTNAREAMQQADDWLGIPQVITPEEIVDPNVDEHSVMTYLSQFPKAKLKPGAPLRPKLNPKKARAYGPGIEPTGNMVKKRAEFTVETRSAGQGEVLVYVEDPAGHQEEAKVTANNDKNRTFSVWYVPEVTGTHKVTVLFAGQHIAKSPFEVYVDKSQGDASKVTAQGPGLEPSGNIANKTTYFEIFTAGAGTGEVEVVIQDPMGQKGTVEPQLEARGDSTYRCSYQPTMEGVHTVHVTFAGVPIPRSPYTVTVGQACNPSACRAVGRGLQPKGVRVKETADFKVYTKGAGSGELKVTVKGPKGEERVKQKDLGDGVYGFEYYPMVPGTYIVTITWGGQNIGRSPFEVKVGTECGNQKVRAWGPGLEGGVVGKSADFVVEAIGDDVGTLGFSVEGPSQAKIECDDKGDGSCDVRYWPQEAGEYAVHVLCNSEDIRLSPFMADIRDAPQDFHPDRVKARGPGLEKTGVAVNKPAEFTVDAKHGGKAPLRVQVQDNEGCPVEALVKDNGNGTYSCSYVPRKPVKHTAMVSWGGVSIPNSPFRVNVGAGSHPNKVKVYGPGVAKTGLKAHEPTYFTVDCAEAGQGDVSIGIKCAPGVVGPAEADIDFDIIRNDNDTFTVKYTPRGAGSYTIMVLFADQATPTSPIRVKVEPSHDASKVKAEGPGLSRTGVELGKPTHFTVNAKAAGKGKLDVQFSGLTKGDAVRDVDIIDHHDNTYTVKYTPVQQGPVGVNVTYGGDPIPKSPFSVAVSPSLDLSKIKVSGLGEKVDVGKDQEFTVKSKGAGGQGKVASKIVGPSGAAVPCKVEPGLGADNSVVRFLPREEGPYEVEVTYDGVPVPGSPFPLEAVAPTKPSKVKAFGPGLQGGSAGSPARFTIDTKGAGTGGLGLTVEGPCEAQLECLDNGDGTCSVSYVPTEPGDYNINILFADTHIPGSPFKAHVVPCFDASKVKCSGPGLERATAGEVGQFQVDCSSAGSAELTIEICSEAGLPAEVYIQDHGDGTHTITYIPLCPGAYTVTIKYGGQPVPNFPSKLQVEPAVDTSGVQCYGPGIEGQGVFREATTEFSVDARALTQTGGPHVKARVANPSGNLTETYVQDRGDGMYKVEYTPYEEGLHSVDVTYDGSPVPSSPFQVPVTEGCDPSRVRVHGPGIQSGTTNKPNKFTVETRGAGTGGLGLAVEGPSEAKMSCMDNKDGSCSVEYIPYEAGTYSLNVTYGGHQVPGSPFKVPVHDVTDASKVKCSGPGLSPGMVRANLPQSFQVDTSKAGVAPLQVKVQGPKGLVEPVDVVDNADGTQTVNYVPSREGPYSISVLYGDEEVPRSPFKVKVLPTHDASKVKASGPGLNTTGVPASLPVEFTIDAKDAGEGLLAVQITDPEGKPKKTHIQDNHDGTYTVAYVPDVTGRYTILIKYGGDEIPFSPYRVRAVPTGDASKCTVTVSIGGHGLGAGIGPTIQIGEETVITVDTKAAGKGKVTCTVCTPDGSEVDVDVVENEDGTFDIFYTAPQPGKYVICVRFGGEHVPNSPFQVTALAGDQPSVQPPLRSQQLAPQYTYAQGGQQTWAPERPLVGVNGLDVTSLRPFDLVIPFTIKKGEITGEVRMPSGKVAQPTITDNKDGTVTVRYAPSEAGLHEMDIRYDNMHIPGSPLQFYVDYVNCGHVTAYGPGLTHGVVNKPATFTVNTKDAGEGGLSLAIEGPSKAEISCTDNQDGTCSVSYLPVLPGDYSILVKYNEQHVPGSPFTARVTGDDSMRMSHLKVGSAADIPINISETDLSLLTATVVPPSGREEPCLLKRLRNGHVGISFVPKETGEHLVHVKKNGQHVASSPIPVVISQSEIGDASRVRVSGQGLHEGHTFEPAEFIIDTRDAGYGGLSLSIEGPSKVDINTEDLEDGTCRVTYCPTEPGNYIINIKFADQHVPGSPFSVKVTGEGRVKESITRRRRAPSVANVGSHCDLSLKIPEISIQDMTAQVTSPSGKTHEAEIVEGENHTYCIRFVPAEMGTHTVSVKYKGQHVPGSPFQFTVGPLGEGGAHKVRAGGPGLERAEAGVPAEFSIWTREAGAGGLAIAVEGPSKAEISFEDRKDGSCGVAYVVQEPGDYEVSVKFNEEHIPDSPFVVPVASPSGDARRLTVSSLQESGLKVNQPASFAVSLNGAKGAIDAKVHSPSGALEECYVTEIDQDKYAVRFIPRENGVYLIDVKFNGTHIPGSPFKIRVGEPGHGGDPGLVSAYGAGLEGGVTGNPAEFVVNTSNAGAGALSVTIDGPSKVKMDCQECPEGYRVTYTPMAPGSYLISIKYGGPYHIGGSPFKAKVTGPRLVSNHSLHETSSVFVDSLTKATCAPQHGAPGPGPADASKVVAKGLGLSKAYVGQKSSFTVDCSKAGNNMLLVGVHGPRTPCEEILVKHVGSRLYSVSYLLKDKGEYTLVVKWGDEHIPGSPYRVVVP
Sequence of UniProt P16949 (P16949 whole entry): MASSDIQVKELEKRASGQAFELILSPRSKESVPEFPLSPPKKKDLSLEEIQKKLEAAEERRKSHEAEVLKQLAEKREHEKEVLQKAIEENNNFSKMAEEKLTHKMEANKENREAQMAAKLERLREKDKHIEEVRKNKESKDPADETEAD

Compound in this experiment: C#CCNC(=O)CCSSCCC(=O)NCCc1ccc(C=O)c(C=O)c1
Nature of the experiment: lysine labeling ratio R10:1 (500 µM / 50 µM probe), SILAC-ABPP in living cells; higher = lower intrinsic lysine reactivity toward the probe, active = 2 or less. The conditions noted are these: HeLa; probe concentrations 500 vs 50 µM. Put shortly:
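SILAC light and heavy living HeLa cells in PBS at room temperature were labelled with 50 µM or 500 µM of an alkyne-tagged, disulfide-linked lysine probe, with forward and reverse label swaps. Mixed lysates were clicked to biotin-azide, trypsin-digested, captured on neutravidin, DTT-released, alkylated and analysed by LC-MS/MS on a TIMS-TOF Pro. R is the filtered median high-probe/low-probe MS1 peptide ratio per lysine, then the median across forward and reverse replicates. Ratios are capped at 20.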
With “ITGA1 (lysine site: K291) (UniProt P56199)”, the “lysine labeling ratio R10:1” value is 7.48 (inactive).
With UniProt P05787 (lysine site: K295), the “lysine labeling ratio R10:1” value is 11.9 (inactive).
To “HGS (lysine site: K551) (UniProt O14964)” belongs 0.818 (active).
The figure for “SLC1A4 (lysine site: K239) (UniProt P43007)” is 1.94 (active); for “SPTBN1 (lysine site: K497) (UniProt Q01082)” it is 2.59 (inactive).
The figure for “MARS (lysine site: K729) (UniProt P56192)” is 1.58 (active); for “ROBO1 (lysine site: K224) (UniProt Q9Y6N7)” it is 0.52 (active).
For the target “RPL5 (lysine site: K188) (UniProt P46777)”, the “lysine labeling ratio R10:1” value is 4.22 (inactive).
As for “AK2 (lysine site: K147) (UniProt P54819)”, the “lysine labeling ratio R10:1” value was 6.91 (inactive).
To UniProt P46781 (lysine site: K30) belongs 1.01 (active); to “SPTBN1 (lysine site: K1884) (UniProt Q01082)”, 4.5 (inactive); to “YBX1 (lysine site: K170) (UniProt P67809)”, 9.44 (inactive).
To “CALD1 (lysine site: K534) (UniProt Q05682)” belongs 0.785 (active); to “L1CAM (lysine site: K144) (UniProt P32004)”, 1.09 (active); to “RUVBL1 (lysine site: K182) (UniProt Q9Y265)”, 0.748 (active).
Take “PDIA3 (lysine site: K104) (UniProt P30101)”: the “lysine labeling ratio R10:1” value was 1.07 (active).
As to UniProt P62249 (lysine site: K131), the “lysine labeling ratio R10:1” value was 2.97 (inactive).
To “FLNA (lysine site: K2000) (UniProt P21333)” belongs 1.14 (active); to “TMEM30A (lysine site: K155) (UniProt Q9NV96)”, 2.09 (inactive).
For “NRP1 (lysine site: K509) (UniProt O14786)”, the “lysine labeling ratio R10:1” value is 5.12 (inactive).
The figure for “PRDX2 (lysine site: K92) (UniProt P32119)” is 6.57 (inactive).
To UniProt P62829 (lysine site: K13) belongs 5.2 (inactive); to UniProt P21589 (lysine site: K326), 1.17 (active); to “SEMA3C (lysine site: K613) (UniProt Q99985)”, 5.77 (inactive).
The figure for UniProt P49591 (lysine site: K12) is 0.947 (active); for “ITGB1 (lysine site: K87) (UniProt P05556)” it is 2.04 (inactive); for “STMN1 (lysine site: K128) (UniProt P16949)” it is 2.8 (inactive).
As for “PCNA (lysine site: K254) (UniProt P12004)”, the “lysine labeling ratio R10:1” value is 1.56 (active).
To UniProt P62273 (lysine site: K33) belongs 1.51 (active); to “HNRNPU (lysine site: K551) (UniProt Q00839)”, 1.98 (active); to “CDCP1 (lysine site: K369) (UniProt Q9H5V8)”, 2.97 (inactive).
The figure for “NUMA1 (lysine site: K284) (UniProt Q14980)” is 2 (active); for “EHD1 (lysine site: K220) (UniProt Q9H4M9)” it is 4.05 (inactive); for “CD109 (lysine site: K86) (UniProt Q6YHK3)” it is 1.68 (active).
With “PLXNA2 (lysine site: K542) (UniProt O75051)”, the “lysine labeling ratio R10:1” value was 1.9 (active).
To “IDE (lysine site: K364) (UniProt P14735)” belongs 2.3 (inactive).
For “FLNA (lysine site: K578) (UniProt P21333)”, the “lysine labeling ratio R10:1” value is 1.25 (active).
With “SPTBN1 (lysine site: K997) (UniProt Q01082)”, the “lysine labeling ratio R10:1” value was 2.87 (inactive).
As to “CD82 (lysine site: K114) (UniProt P27701)”, the “lysine labeling ratio R10:1” value is 0.977 (active).
“NOTCH2 (lysine site: K693) (UniProt Q04721)”: the “lysine labeling ratio R10:1” value was 1.5 (active).
